Measurements reported in PubChem BioAssay AID1259400 (National Center for Advancing Translational Sciences (NCATS), 2018).
Values joined by “and” are separate entries in the source; they are usually repeats but may differ in a detail not shown here. Identical values can stand only once. Screen size: about 350,000 compounds; about 2,100 (0.6%) were called active. Not shown: some 1% with an inconclusive outcome. The entries come from a sample that favours actives as a whole. A number with no mark means an inactive call.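 Rule for the calls: active = activity change of -60% or lower, but not beyond a set lower limit; inconclusive = change between -60% and -40%, or beyond the set limit; inactive = change above -40%.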

Molecular target: Relaxin receptor 1 (Homo sapiens) (UniProt Q9HBX9)
Test: qHTS Assay for Antagonists of the Relaxin Receptor RXFP1
Conditions: HEK293-RXFP1, relaxin-stimulated cAMP HTRF, 30 min; at 57.5 µM; hits give low values
% is set by controls: 0 for no effect and ±100 for the full control effect.

Chain of Relaxin receptor 1 (Homo sapiens) (Q9HBX9 whole entry, looked up): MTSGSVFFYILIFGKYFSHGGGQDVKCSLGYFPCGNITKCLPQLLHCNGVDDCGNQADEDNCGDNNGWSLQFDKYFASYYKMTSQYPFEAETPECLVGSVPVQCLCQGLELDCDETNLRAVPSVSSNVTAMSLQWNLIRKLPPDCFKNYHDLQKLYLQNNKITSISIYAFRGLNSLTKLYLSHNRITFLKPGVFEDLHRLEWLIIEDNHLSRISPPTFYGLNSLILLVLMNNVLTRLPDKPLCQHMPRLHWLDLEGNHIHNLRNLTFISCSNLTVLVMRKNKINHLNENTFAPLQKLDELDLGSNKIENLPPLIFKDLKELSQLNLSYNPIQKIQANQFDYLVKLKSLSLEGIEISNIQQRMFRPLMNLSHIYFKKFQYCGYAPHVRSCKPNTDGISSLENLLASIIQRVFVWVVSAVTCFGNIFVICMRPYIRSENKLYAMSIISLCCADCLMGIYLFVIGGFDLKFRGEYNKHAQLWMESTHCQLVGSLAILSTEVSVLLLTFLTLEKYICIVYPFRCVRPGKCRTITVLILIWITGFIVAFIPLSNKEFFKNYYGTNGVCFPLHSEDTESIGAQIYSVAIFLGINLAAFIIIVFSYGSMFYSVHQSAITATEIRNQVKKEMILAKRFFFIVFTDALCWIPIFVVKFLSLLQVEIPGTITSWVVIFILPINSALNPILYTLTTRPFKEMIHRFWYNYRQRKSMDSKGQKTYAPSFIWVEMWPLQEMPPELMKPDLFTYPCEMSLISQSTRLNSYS

Going from `CCCn1c(NCc2ccc(N(CC)CC)cc2)nc2ccccc21` to `CCC(=O)Nc1ccc(C)cc1-c1nc2ccccc2n(Cc2ccccc2)c1=O`, the activity change, negative = inhibition rises from -15% to -2.19%.

Compared with `O=C(CSc1oc(-c2ccc(F)cc2)nc1S(=O)(=O)c1ccc(Br)cc1)NC1CCCCC1`, `Cc1ccc(-c2nc(S(=O)(=O)c3ccc(C)cc3)c(N3CCCCCC3)o2)cc1` is higher in activity change, negative = inhibition: -5.96% for the first, 2.42% for the second.

First: O=c1cnnc(Nc2ccccc2)[nH]1
Second: Cc1nnc(Nc2ccccc2F)s1
The activity change, negative = inhibition of the first is higher: 9% for the first, 3.61% for the second.

Going from `CCCN(CCC)CCNC(=O)c1ccc2c(c1)NC(=O)C(CS(=O)(=O)Cc1cccc(Br)c1)N2` (stereo unspecified) to `COc1ccc(CCNC(=O)c2ccc3c(c2)nc(C)n3-c2ccc(Br)cc2)cc1OC`, the activity change, negative = inhibition falls from -10.4% to -27.1%.

First: Cc1ccc(CN(C(=O)COc2ccc(Cl)cc2C)C2CCS(=O)(=O)C2)o1 (stereo unspecified)
Second: CCN1CCN(c2cc(C)c3cc(NC(=O)c4cc(Cl)ccc4OC)ccc3n2)CC1
The activity change, negative = inhibition of the first is higher: -6.16% for the first, -19.5% for the second.

Compared with `COc1cc(OC)c(NC(=O)N2CC3CCCN3c3ccccc32)cc1Cl` (stereo unspecified), `COc1ccc(NC(=O)N2CCCC(c3nc(-c4ccc(F)cc4)no3)C2)cc1` (stereo unspecified) is higher in activity change, negative = inhibition: -23.5% for the first, 2.56% for the second.

First: Cc1nc(SCC(=O)Nc2ccc(C(=O)O)cc2)n[nH]1
Second: Cc1ccn2c(-c3csc(Nc4ccc(C(=O)O)cc4)n3)c(C)nc2c1
The activity change, negative = inhibition of the first is lower: -9% for the first, 6.41% for the second.

First: CCOc1ccc(NC(=O)c2c(NCc3cccc(OC)c3OC)sc3c2CCC3)cc1
Second: CCOC(=O)c1ccc(NC(=O)c2c(NCc3cccc(OC)c3)sc3c2CCC3)cc1
The activity change, negative = inhibition of the first is higher: -17.6% for the first, -35.6% for the second.

Compared with `COc1cccc(C(=O)NC(=O)Nc2ccc(-c3cc(C(F)(F)F)nn3-c3ccccc3)cc2)c1`, `CCOC(=O)c1cc(-c2ccccc2)n(-c2cccc(C(=O)Nc3cc(OC)cc(OC)c3)c2)c1C` is lower in activity change, negative = inhibition: -5.11% for the first, -10.5% for the second.

First: Cc1ccc(Cl)cc1N1CCN(C(=O)c2cccn3c(=O)c4cc(Cl)ccc4nc23)CC1
Second: O=C(CN1CCN(c2ccc(Cl)cc2)CC1)c1ccccc1
The activity change, negative = inhibition of the first is lower: 3.52% for the first, 6.85% for the second.

Going from `COC(=O)Nc1nc2ccc(C(=O)C3CC3)cc2[nH]1` to `COC(=O)c1cc(Cl)c(NC(C)=O)cc1OC`, the activity change, negative = inhibition falls from 14.8% to -14.6%.

First: Cn1c(SCC(=O)N2CCCc3ccccc32)ncc(C(=O)Nc2ccc(F)cc2)c1=O
Second: CCc1ccc(NC(=O)c2sc3nc4c(cc3c2N)CN(CC)CC4)cc1
The activity change, negative = inhibition of the first is higher: -2.51% for the first, -24.5% for the second.

First: Cc1cc(C)c2oc(C(=O)Nc3ccc(S(=O)(=O)N(C)c4ccccc4)cc3)cc(=O)c2c1
Second: Cc1cc(NC(=O)c2cccc(Cl)c2)ccc1-c1cc2ccccc2oc1=O
The activity change, negative = inhibition of the first is higher: -2.14% for the first, -4.13% for the second.

Going from `COC(=O)c1ccc(NC(=O)c2cnn(-c3ccc(Cl)cc3)c2C2CCN(C(=O)OC(C)(C)C)CC2)cc1` to `O=C(NCC(c1ccc(Cl)cc1)N1CCOCC1)c1ccccc1F` (stereo unspecified), the activity change, negative = inhibition rises from -12.3% to -0.553%.

Compared with `CC1=C(c2ccc(C)cc2)S(=O)(=O)NC1=NCCCN1CCN(c2cc(C)ccc2C)CC1`, `CCOC(=O)c1c(C)[nH]c(CCC(=O)NCCCN2CCN(c3cc(C)ccc3C)CC2)c1C` is lower in activity change, negative = inhibition: -13.1% for the first, -33.7% for the second.

Going from `COC(=O)/C=C(/C)N` to `COC(=O)c1c(C)c(C)nc(N)c1C#N`, the activity change, negative = inhibition rises from 5.99% to 9.32%.

First: COC(=O)c1nn(-c2cccc(Cl)c2)ccc1=O
Second: O=C(CSc1nnc(-c2ccncc2)o1)Nc1cccc(Cl)c1
The activity change, negative = inhibition of the first is lower: -8.77% for the first, -1.48% for the second.

Going from `O=C(CCOc1ccccc1)N(Cc1cccnc1)c1nc2ccc(Cl)cc2s1` to `Cc1c(NC(=O)Cc2ccccc2)cccc1-c1nc2cccnc2s1`, the activity change, negative = inhibition rises from 0.968% to 5.77%.

Compared with `COc1ccc(OC)c(NC(=O)CSC2=Nc3ccccc3C3=NC(CC(=O)NCc4ccc(F)cc4)C(=O)N23)c1` (stereo unspecified), `Cc1cc(C)cc(NC(=O)CSc2nc3nccnc3c(=O)n2CCc2c[nH]c3ccccc23)c1` is higher in activity change, negative = inhibition: -11.9% for the first, 4.86% for the second.

Going from `COCCCN1CCC(NC(=O)c2cc(Cl)c(N)c3c2OCC3)CC1` to `CC(Oc1ccc(Br)cc1)C(=O)NC1CCCCCC1` (stereo unspecified), the activity change, negative = inhibition falls from -9.44% to -9.73%.

Compared with `O=C(/C=C/c1cc2c(cc1Br)OCO2)NCc1ccc(Cl)cc1`, `O=C(N/N=C\c1cc2c(cc1Cl)OCO2)c1ccc(Br)s1` is higher in activity change, negative = inhibition: 0.543% for the first, 5.05% for the second.

First: COc1cc(Cl)c(NC(=O)CC(C)S(=O)(=O)c2cc3c(cc2C)NC(=O)CO3)c(OC)c1 (stereo unspecified)
Second: Cc1ccc(Cl)cc1NC(=O)C(C)n1nnc2sc(-c3ccccc3)cc2c1=O (stereo unspecified)
The activity change, negative = inhibition of the first is higher: 0.439% for the first, -12.2% for the second.

Compared with `CC(Nc1nc(N2CCCC2)nc2ccccc12)c1ccccc1` (stereo unspecified), `Fc1ccc(Nc2nc(SCc3ccccc3Cl)nc3ccccc23)cc1` is lower in activity change, negative = inhibition: -10.3% for the first, -23.1% for the second.

Compared with `Fc1cnc(N2CCOCC2)nc1NCc1ccccc1`, `O=C(OCc1ccccc1)c1ccc(O)cc1` is lower in activity change, negative = inhibition: 11.7% for the first, 3.77% for the second.

First: CCCc1c2oc(C(=O)O)cc(=O)c2cc2c(=O)cc(C(=O)O)n(CC)c12
Second: CCN1CCN(C(=O)N[C@@H](C(=O)N[C@@H]2C(=O)N3[C@@H]2SC(C)(C)[C@H]3C(=O)O)c2ccccc2)C(=O)C1=O
The activity change, negative = inhibition of the first is lower: -5.22% for the first, -3.73% for the second.

First: COc1cc(/C=C/C(N)=O)cc(OC)c1OC
Second: COc1ccccc1Nc1c2c(nc3ccc(NC(=O)/C=C/c4cc(OC)c(OC)c(OC)c4)cc13)CCCC2
The activity change, negative = inhibition of the first is lower: -9.25% for the first, 5.51% for the second.

First: CCOc1ccc(-c2nc(N)ncc2-c2ccccc2OC)c(O)c1
Second: C=C(C)COc1ccc(-c2ncncc2-c2ccc(OC)cc2)c(O)c1
The activity change, negative = inhibition of the first is lower: -16% for the first, -10.6% for the second.

Compared with `Cc1ccc(CCNC(=O)c2nnc(Cc3cccc(F)c3)o2)cc1`, `CCN(C(=O)CSc1nnc(C)n2c1cc1occc12)c1ccccc1` is lower in activity change, negative = inhibition: -3.15% for the first, -12.2% for the second.

First: CC(OC(=O)CN1C(=O)c2ccccc2C1=O)C(=O)c1ccccc1 (stereo unspecified)
Second: O=C(OCC(O)C(O)COC(=O)c1ccccc1)c1ccccc1 (stereo unspecified)
The activity change, negative = inhibition of the first is higher: 6.31% for the first, -12.8% for the second.

Compared with `CC(O)COc1ccccc1` (stereo unspecified), `COc1ccc(OCC(O)CNCCNc2nccc(C(F)(F)F)n2)cc1` (stereo unspecified) is higher in activity change, negative = inhibition: 1.89% for the first, 6.63% for the second.

First: Cc1noc(/C=C/N(C)C)c1S(=O)(=O)N1CCCC(C(=O)Nc2cccc(F)c2)C1 (stereo unspecified)
Second: O=C(c1ccc(F)cc1)N1CCCC(c2nc(-c3cccs3)no2)C1 (stereo unspecified)
The activity change, negative = inhibition of the first is lower: -3.51% for the first, 2.8% for the second.

Going from `O=C(C[n+]1ccc2c(c1)nnn2-c1ccccc1)c1ccc(Cl)cc1` to `CCOc1ccc(S(=O)(=O)c2cn(Cc3ccccc3)c3ccc(OCC)cc3c2=O)cc1`, the activity change, negative = inhibition falls from -11.1% to -11.7%.

First: CN[C@@H]1[C@@H](O)[C@@H](O[C@@H]2[C@H](O)[C@H](O[C@H]3OC(CN)=CC[C@H]3N)[C@@H](N)C[C@H]2N)OCC1(C)O (stereo partly specified)
Second: CCOc1ccc(N2CC(c3nc4ccccc4n3CCOc3ccc(OC)cc3)CC2=O)cc1 (stereo unspecified)
The activity change, negative = inhibition of the first is higher: -9.15% for the first, -13% for the second.

Going from `O=C1Cc2cc(S(=O)(=O)Nc3ccc(OC(F)(F)F)cc3)cc3c2N1CCC3` to `CCOc1ccc(NS(=O)(=O)c2ccc(N)cc2)nn1`, the activity change, negative = inhibition rises from -19.8% to 9.63%.

First: COC(=O)CSc1nnc(-c2cccnc2)o1
Second: COCc1c(C(=O)N/N=C\c2cccnc2)nnn1-c1nonc1N
The activity change, negative = inhibition of the first is higher: 5.1% for the first, -21.1% for the second.

`Nc1nonc1-n1nnc(C(=O)N/N=C\c2ccncc2)c1CN1CCCCC1` gave an activity change, negative = inhibition of 7.31%.

With `CC(C)S(=O)(=O)c1oc(-c2ccc(F)cc2)nc1S(=O)(=O)c1ccc(F)cc1` the activity change, negative = inhibition was -89.7% (active).
`O=c1cnnc(Nc2ccccc2F)[nH]1` was tested, and the activity change, negative = inhibition was -93.6% (active).
In the case of `Oc1c(Cl)cc(Cl)c(Cl)c1Cc1c(O)c(Cl)cc(Cl)c1Cl`, the activity change, negative = inhibition is reported as -62.6% (active).
In the case of `CCOC(=O)N1CCc2c(sc(NCc3cccc(F)c3)c2C(=O)Nc2ccccc2OCC)C1`, the activity change, negative = inhibition is reported as -69.1% (active).
With `CC(C)N=C1CCCC1C(=S)SSC(=S)C1CCCC1=NC(C)C` (stereo unspecified) the activity change, negative = inhibition was -72.7% (active).
In the case of `CCc1nc2ccc(C(=O)N3CCN(c4cccc(Cl)c4)CC3)cc2nc1CC`, the activity change, negative = inhibition is reported as -23.6% and -19.3%.
For `CCc1nc2ccc(C(=O)N3CCN(c4cc(Cl)ccc4C)CC3)cc2nc1CC`, the activity change, negative = inhibition was -64.4% (active).
`O=c1oc2ccccc2cc1-c1csc(Nc2ccc(O)cc2)n1` was tested, and the activity change, negative = inhibition was -97% (active).
In the case of `COC(=O)c1nc(Cl)c(Cl)nc1N`, the activity change, negative = inhibition is reported as -98.8% (active).
For `CC1(C(=O)N/N=C/c2cc3c(cc2Br)OCO3)CC1(Br)Br` (stereo unspecified), the activity change, negative = inhibition was -82.7% (active).
In the case of `NNc1nc2c(Cl)cccc2s1`, the activity change, negative = inhibition is reported as -80.1% (active).
With `c1ccc2c(NC3C4CC5CC(C4)CC3C5)nc(N3CCOCC3)nc2c1` (stereo unspecified) the activity change, negative = inhibition was -78.7% (active).
With `C=C(C)COc1ccc(-c2nc(N)ncc2-c2ccccc2OC)c(O)c1` the activity change, negative = inhibition was -62% (active).
In the case of `C=CCC(C(=O)c1ccccc1)[N+](C)(C)CC=C` (stereo unspecified), the activity change, negative = inhibition is reported as -82.2% (active).
For `O=C(Cn1cc(-c2nnnn2-c2ccc(Cl)cc2)c(=O)c2ccccc21)c1ccccc1`, the activity change, negative = inhibition was -98.5% (active).
For `CC(C)(C)CC(C)(C)NCC(O)COCCOc1ccc(Br)cc1` (stereo unspecified), the activity change, negative = inhibition was -90.2% (active).
In the case of `COc1cccc(-c2noc(C3CCCN(C(=O)c4ccc(F)cc4)C3)n2)c1` (stereo unspecified), the activity change, negative = inhibition is reported as -66.4% (active).
In the case of `Cc1ccc(N=C2NC(=O)/C(=C/C=C/c3ccco3)S2)cc1C`, the activity change, negative = inhibition is reported as -82.4% (active).
With `COc1cccc(NC(=O)CSc2nnc(-c3cccnc3)o2)c1` the activity change, negative = inhibition was -83.2% (active).
In the case of `Cc1ccc(SCc2c(C(=O)N/N=C/c3cccnc3)nnn2-c2nonc2N)cc1`, the activity change, negative = inhibition is reported as -106% (active).
